The list is not random: actives were taken first. Their share in the collection is about 1.7%.
SSB-PriA inh: inhibitors of Klebsiella pneumoniae PriA binding to SSB C-terminal tail, primary screen, biochemical, AlphaScreen; PriA–SSB C-terminal tail interaction (Klebsiella pneumoniae); AlphaScreen SSBct-PriA binding, biotinylated peptide; inhibition, % at 33 µM; 430,000 compounds, 0.6% hits; AID 1272365, 2023; in the data active = inhibition mostly above about 37%, no sharp cut-off; inactive = mostly below about 20%;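 also: plate controls were negative control peptide for no effect and reference peptide for full effect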
Yp Topo-I inh: Yersinia pestis topoisomerase I inhibitors, primary screen, biochemical, cleavage product accumulation, plate reader, single point. DNA topoisomerase I (Yersinia pestis CO92). AID 504884, 2011. 360,000 compounds, 0.064% hits. activity, % at 10 µM. Y. pestis Topo-I cleavage product accumulation; in the data active = activity above about 50%, passing the limit was not always enough; inconclusive = no clear call, values can overlap the other calls
PrP 5UTR inh: inhibition of PrP 5' UTR reporter expression; cell-based PrP 5' UTR mRNA reporter, plate reader; inhibition, % (no concentration beside the values); 340,000 compounds, 0.35% hits; AID 488862, 2010; in the data active = inhibition above about 52%; also: 0 = median of the neutral control wells
PfHsp40 yeast: rescue of yeast from PfHsp40 toxicity, primary screen, S. cerevisiae, ATP luminescence; S. cerevisiae expressing PfHsp40, growth rescue; growth rescue, % at 12.5 µM; 340,000 compounds, 0.68% hits; AID 504582, 2011; in the data active = growth rescue above about 28%, passing the limit was not always enough; inconclusive = no clear call, values can overlap the other calls;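 also: yeast W303a lacking pdr1 and pdr3 grown in galactose medium; growth measured after three days at 30 °C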
PrPC surface inh: inhibitors of human cell surface prion protein PrPC, primary screen, cell-based, TR-FRET. Major prion protein (Homo sapiens), P04156. TR-FRET read-out. inhibition, % at 13.8 µM. 370,000 compounds, 0.43% hits. AID 720596, 2013; in the data active = inhibition above about 24%; also: 0% = median of the test wells and 100% = reference compound wells
BJeLR viability: MLPCN primary cell-based screen for lethality selective to Ras in HRASV12 cells | BJeLR (HRASV12) viability, CellTiter-Glo ATP luminescence, 48 h | inhibition, % (no concentration beside the values) | 300,000 compounds, 0.17% hits; in the data active = inhibition above about 50%; inconclusive = no clear call, values can overlap the other calls
PrP UTR cherry: prion 5' UTR mRNA inhibition, cherry-pick retest | shares compounds with PrP 5UTR inh | cell-based prion protein 5' UTR reporter, plate reader | inhibition, % at 2.5 µM | 1,100 compounds, 48% hits | AID 504592, 2011; in the data active = inhibition above about 54%; inconclusive = no clear call, values can overlap the other calls
* marks the source's active call; other numbers are inactive results; i = inactive; ? = inconclusive; nt = no result given.

SMILES | SSB-PriA inh | Yp Topo-I inh | PrP 5UTR inh | PfHsp40 yeast | PrPC surface inh | BJeLR viability | PrP UTR cherry
CC(C)(C)c1ccc(C(=O)O/N=C(\N)c2ccccn2)cc1 | i | 16 | 77* | 0 | -3 | 5 | 75*
O=C(Nc1ccc(COc2ccccc2)cc1)Oc1ccccc1N1CCOCC1 | 7 | 1 | 59* | -2 | 1 | -12 | 32
CC[C@@]1(C(=O)OC)N[C@H](CN(C)C(=O)Nc2ccc(F)cc2)[C@@H]2C(=O)N(Cc3ccccc3)C(=O)[C@@H]21 | 2 | -6 | 70* | 1 | -3 | nt | -8
OCCN1CCN(CC/C=C2/c3ccccc3Sc3ccc(Cl)cc32)CC1 | -6 | 7 | 82* | 0 | -21 | nt | -19
Cc1nc(-c2ccc(NC(=O)c3ccco3)cc2)cs1 | -3 | 0 | 78* | -3 | 2 | 17 | 77*
CCCCCCCCCCCCCCCCCCNc1ccn(C2OC(COP(=O)(O)OCC3OC(n4cc(F)c(=O)[nH]c4=O)CC3O)C(O)C2O)c(=O)n1 (stereo not given) | -3 | 28 | 63* | 42* | 3 | nt | 8
COc1ccc(OC)c(C2C3=C(COC3=O)Nc3cc4c(cc32)OCO4)c1 (stereo not given) | -3 | 2 | 58* | 8 | 13 | 12 | 90*
O=C(CSCc1nc2ccccc2[nH]1)Nc1ccccc1 | -3 | -5 | 78* | 0 | -2 | 4 | -5
Cn1nc(CNC(=O)NCc2cccs2)cc1-c1ccccn1 | -7 | nt | nt | nt | nt | nt | nt
COc1ccc(C(=O)Nc2ccc3[nH]ncc3c2)cc1 | -15 | 1 | -34 | 0 | -1 | -1 | nt
CCOc1ccc(C(=O)C(c2ccccc2)N2CCOCC2)cc1 (stereo not given) | -9 | 1 | 82* | -1 | 1 | 9 | -1
CCC(C)(C)c1ccc(Oc2ccc(N)cc2)cc1 | 10 | 24 | 87* | 0 | 7 | 2 | 88*
CCCN1CCCc2cc(CCNC(=O)C(=O)NCC)ccc21 | 24 | nt | nt | nt | nt | nt | nt
CCCCc1ccc(-c2ccc(Br)cc2)nc1 | -17 | 5 | -95 | 0 | -1 | -4 | nt
CCCN1CCCc2cc(CCNS(=O)(=O)c3ccccc3)ccc21 | 86 | nt | nt | nt | nt | nt | nt
O=C(O)c1ccccc1-c1ccccc1C(=O)Nc1ccc(N=Nc2ccccc2)cc1 | 0 | nt | nt | nt | nt | nt | nt
CCc1ccn2cc(-c3cc(-c4ccccc4)no3)nc2c1 | -2 | -1 | 71* | 12 | 16 | 8 | 82*
Cc1ccc(NC(=O)C(=O)NCc2ccco2)cc1N1CCCC1=O | -7 | nt | nt | nt | nt | nt | nt
Cc1cc(C)c2nc(NC(=O)c3ccc([N+](=O)[O-])s3)sc2c1 | -19 | nt | nt | nt | nt | nt | nt
COC(OC)c1ccnc(-c2ccc(OC(=O)c3ccccc3)cc2)n1 | -12 | 26 | -32 | 0 | 7 | -2 | nt
O=C(Cn1cnc2ccc(Cl)cc2c1=O)c1cccs1 | -16 | 7 | -12 | 0 | 13 | -12 | nt
COc1ccc(S(=O)(=O)NCc2ccco2)cc1C(=O)N1CCCCC1 | -12 | 2 | -28 | 0 | 4 | -21 | nt
Cc1nc(SCC(=O)Nc2nc3ccccc3s2)c(C#N)c(C)c1C | -6 | 3 | 93* | 1 | -8 | 28 | 93*
ClCCCc1cn(C[C@H]2CC[C@@H]([C@@H]3CC[C@H](Cn4cc(CCCCl)nn4)O3)O2)nn1 | -19 | 4 | 68* | -2 | -2 | -5 | -13
Nc1nc(-c2ccc(NC(=O)c3ccco3)cc2)cs1 | 2 | -3 | 67* | -1 | 7 | 0 | 16
SMILES | SSB-PriA inh | Yp Topo-I inh | PrP 5UTR inh | PfHsp40 yeast | PrPC surface inh | BJeLR viability | PrP UTR cherry
C=C(C1=CCN(S(=O)C(C)(C)C)[C@@H]1CCO)c1ccccc1 (stereo not given in full) | 0 | -3 | 59* | 0 | 3 | nt | -14
Cc1ccc(-n2ccnc2N2CCN(C(=O)COc3ccccc3)CC2)cc1 | 68 | nt | nt | nt | nt | nt | nt
O=C(Nc1nccs1)c1cc2c(s1)CCCCC2 | -21 | -2 | 64* | ? | 4 | 18 | 72*
CC(=O)N1N=C(c2ccccc2)CC1c1ccccc1[N+](=O)[O-] (stereo not given) | 3 | -4 | -19 | 0 | -8 | -3 | nt
Cc1ccc(C[n+]2ccccc2)cc1 | -8 | -2 | -11 | 0 | 6 | 12 | nt
COc1ccc(/C=N/Nc2nnc(C)n2N)cc1OC | nt | -1 | 76* | -1 | -10 | 7 | -8
CCOC(=O)N1CCN(C(=O)C(CC)n2nc(C)c3sc4ccccc4c3c2=O)CC1 (stereo not given) | -9 | 8 | 81* | -2 | 3 | -9 | -9
COCc1nnc(NS(=O)(=O)c2ccc(OC)cc2)s1 | -8 | 4 | 62* | 0 | -1 | nt | -22
COCCNC(=O)C(=O)NCC1CCN(c2ccccn2)CC1 | -2 | nt | nt | nt | nt | nt | nt
Cn1cc(C2CC(c3ccccc3)=NN2C(=O)c2ccccc2)c2ccccc21 (stereo not given) | -2 | 19 | -2 | 2 | -4 | -15 | nt
CC(C)(C)C(=O)Nc1cc2nn(-c3ccccc3)nc2cc1Cl | -12 | -4 | 86* | 1 | 5 | nt | 73*
Cc1cc(=O)n(CC(=O)Nc2cccc(C)c2C)cn1 | -2 | nt | nt | nt | nt | nt | nt
CCN(CC)c1ccc2cc(-c3nc4ccccc4[nH]3)c(=O)oc2c1 | -22 | -7 | 58* | -1 | nt | 12 | 66*
COc1ccccc1NCC(=O)c1ccc(C)c(C)c1 | -7 | -3 | -19 | -1 | 4 | -8 | nt
Clc1ccccc1N=Nc1ccccn1 | 7 | -6 | 68* | 0 | -9 | nt | -22
Cc1c(C(=O)OCC(C)C)[nH]c2c1C(=O)CC(c1ccco1)C2 (stereo not given) | -9 | -7 | 70* | 0 | 9 | 30 | 85*
Cc1nn(CCC(=O)O)c2nc(-c3cccnc3)cc(C(F)(F)F)c12 | -3 | -7 | 0 | -1 | -3 | 5 | nt
COc1ccc(CC(=O)Oc2ccccc2C)cc1 | -57 | 6 | 58* | 0 | 0 | 10 | -12
Cc1ccc(-c2nnc(-c3ccccc3)c(-c3ccccc3)n2)cc1 | 1 | 23 | -6 | 2 | -3 | 5 | nt
COc1ccccc1[C@H](CNC(=O)C(=O)Nc1ccc(F)c(Cl)c1)OC | -20 | nt | nt | nt | nt | nt | nt

Source: PubChem
